# Compound activity as filed in PubChem.
# Sampled rows, rich in hits. Any-hit rate of the full collection: about 3.3%.
# PHOSPHO1 inh: inhibitors of human PHOSPHO1 phosphatase. Q8TCT1. recombinant PHOSPHO1, absorbance phosphatase assay. inhibition, % at 13.3 µM. hit rate 1.1% among 290,000. AID 1565; in the data active = inhibition above about 60%
# KCC2 mod: modulates chloride dependent transport by human KCC2; B-score of Tl+ flux slope (higher = more flux/activation; lower = inhibition) at 10 µM; AID 1456; KCC2 cells, thallium flux FluoZin-2 fluorescence; hit rate 2.2% among 190,000;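 active = thallium flux slope and its plate-corrected score both differing from the plate sample mean at a set confidence after two filtering rounds, in either direction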;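 note: slope of fluorescence scaled to starting intensity during 10 to 20 s after thallium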
# Target sequence (Q9H2X9 whole entry, looked up): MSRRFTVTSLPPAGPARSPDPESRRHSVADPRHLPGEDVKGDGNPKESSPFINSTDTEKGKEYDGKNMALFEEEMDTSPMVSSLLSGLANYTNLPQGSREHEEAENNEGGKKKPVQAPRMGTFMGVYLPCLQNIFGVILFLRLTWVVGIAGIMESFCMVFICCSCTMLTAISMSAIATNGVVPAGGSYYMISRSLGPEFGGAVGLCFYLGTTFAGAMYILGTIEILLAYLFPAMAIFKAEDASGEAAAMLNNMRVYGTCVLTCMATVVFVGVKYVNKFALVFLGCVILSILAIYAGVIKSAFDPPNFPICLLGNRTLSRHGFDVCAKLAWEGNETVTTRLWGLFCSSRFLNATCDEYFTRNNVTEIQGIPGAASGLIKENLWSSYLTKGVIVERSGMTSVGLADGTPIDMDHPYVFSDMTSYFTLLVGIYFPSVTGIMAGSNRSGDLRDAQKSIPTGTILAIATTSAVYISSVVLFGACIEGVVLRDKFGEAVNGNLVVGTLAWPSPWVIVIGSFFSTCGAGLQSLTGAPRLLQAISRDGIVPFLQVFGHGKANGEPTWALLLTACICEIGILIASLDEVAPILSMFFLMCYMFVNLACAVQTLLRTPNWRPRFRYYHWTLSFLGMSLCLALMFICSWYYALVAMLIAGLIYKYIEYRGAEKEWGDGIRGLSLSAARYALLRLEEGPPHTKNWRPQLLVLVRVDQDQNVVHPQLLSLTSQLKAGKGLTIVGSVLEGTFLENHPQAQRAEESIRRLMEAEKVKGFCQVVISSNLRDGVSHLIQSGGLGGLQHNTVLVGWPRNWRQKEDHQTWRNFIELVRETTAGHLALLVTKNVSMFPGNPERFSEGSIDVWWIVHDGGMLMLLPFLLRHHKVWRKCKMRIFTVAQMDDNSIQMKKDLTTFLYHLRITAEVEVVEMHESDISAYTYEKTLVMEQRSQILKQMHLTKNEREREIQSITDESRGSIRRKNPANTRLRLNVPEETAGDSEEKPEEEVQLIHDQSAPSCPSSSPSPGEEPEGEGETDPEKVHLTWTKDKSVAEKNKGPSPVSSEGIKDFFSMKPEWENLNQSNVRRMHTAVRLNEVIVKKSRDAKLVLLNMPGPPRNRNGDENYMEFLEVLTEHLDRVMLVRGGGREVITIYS
# Efflux pump inh: blocks antifungal efflux pumps in multiplex yeast assay | S. cerevisiae Candida pump triplex, Nile Red efflux | hit rate 0.44% among 330,000 | inhibition, % at 10 µM;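 active = plate passing quality check with inhibition over a set limit, or well fluorescence over plate mean plus 4 SD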;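 note: Nile Red retained in pooled yeast measured as flow cytometry median fluorescence; 0% = buffer negative control and 100% = Enniatin B positive control; higher means more Nile Red kept so more efflux inhibition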
# H9c2 protect: myocardial damage modulation in H9c2 cells. H9c2 cardiomyocytes, H2O2 injury protection, ATPLite, 2 h. protection from H2O2 cell death, % at 20 µM. hit rate 0.63% among 360,000;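 active = compounds giving at least 50% protection of heart cells from peroxide-induced death in the single-dose screen, raw or plate-pattern-corrected value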;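 note: 0% = DMSO wells with peroxide and 100% = DMSO wells without peroxide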
# Calb FLC: affects C. albicans growth with fluconazole | C. albicans CaCi-2 (fluconazole-resistant clinical isolate) + fluconazole, Alamar Blue growth, 48 h | hit rate 0.57% among 300,000 | growth inhibition, % (concentration not given with the values) | AID 1979;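 active = growth inhibition above about 58% in most replicates, limit read from the data, passing the limit was not always enough; inconclusive = exactly half the replicates above a set limit; inactive = most replicates below a set limit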;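 note: all wells also contain fluconazole at 8 µg/ml as a sub-toxic cotreatment; 0% = median of DMSO wells and 100% = median of geldanamycin control wells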
# KCC2 secondary: confirmation of human KCC2 transport modulators; shares compounds with KCC2 mod; HEK293-KCC2, thallium flux, FluoZin2 fluorescence; stronger effect = higher value; normalised thallium flux (F/F0 slope) at 10 µM; hit rate 15% among 3,700;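 active = thallium flux slope above the same plate's solvent-only control mean plus 3 SD; inconclusive = the two replicate wells disagree; inactive = no significant difference from solvent-only control wells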
# KCC2 bumet counter: thallium flux despite bumetanide block in KCC2 cells, secondary assay 3; shares compounds with KCC2 mod; HEK293-KCC2 + bumetanide/ouabain, thallium flux FluoZin2; stronger effect = higher value; normalized thallium flux at 10 µM; hit rate 49% among 3,700;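 active = thallium entry rate above the same plate's blocked-transporter control wells by more than 3 SD; inconclusive = the two repeat wells disagree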;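 note: raw slope of fluorescence over initial fluorescence between 10 and 20 s after thallium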
# KCC2 secondary2: confirmation of human KCC2 transport modulators; normalized thallium flux at 10 µM; shares compounds with KCC2 mod; hit rate 23% among 3,700; AID 1715; HEK293-KCC2, thallium flux FluoZin2 fluorescence; actives lie on both sides; F/F0 rise rate, 10–20 s post-thallium;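 active = thallium flux slope more than 3 SD above or below the plate's solvent-only control mean, mostly below; inconclusive = the two repeat wells disagreed; inactive = no significant shift from solvent-only controls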;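 note: raw slope with 0.1% DMSO as baseline and bumetanide as block control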
# HEK293 Tl flux: parental HEK flux effect, counter-screen. shares compounds with KCC2 mod. HEK293 parental cells, thallium flux FluoZin2, ouabain; baseline-ratio fluorescence slope, 10–20 s after thallium. thallium flux rate (normalised fluorescence) at 10 µM. hit rate 46% among 3,700;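 active = thallium flux rate significantly above the same plate's solvent-only control wells, beyond their mean plus 3 SD; inconclusive = the two replicate wells gave conflicting results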
# KCC2 retest ouab: confirmation of human KCC2 modulators with ouabain; raw Tl+ flux slope (below DMSO = inhibition, above = activation) at 10 µM; AID 1717; HEK293-KCC2, thallium flux FluoZin2 fluorescence; bidirectional: low = inhibitor, high = activator; hit rate 48% among 3,700; shares compounds with KCC2 mod;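 active = thallium flux slope beyond 3 SD from same-plate DMSO control mean in most replicates, usually higher, sometimes lower; inconclusive = repeat tests gave conflicting results; inactive = no significant difference from controls in most replicates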;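 note: slope of initial-normalized fluorescence between seconds 10 and 20 after thallium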
# HEK counter2: counter-screen for KCC2 modulators: effect in parental HEK293 cells. shares compounds with KCC2 mod. AID 1718. thallium flux slope at 10 µM. thallium flux FluoZin-2 fluorescence slope. hit rate 33% among 3,700;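 active = thallium flux slope above the same plate's solvent-control mean plus 3 SD in both duplicate wells; inconclusive = duplicate wells that disagreed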;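 note: run without ouabain in cells lacking the KCC2 cotransporter; slope of fluorescence scaled to its starting value between 10 and 20 s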
# * = called active by the depositor; ? = inconclusive; nt = no result given.
SMILES,PHOSPHO1 inh,KCC2 mod,Efflux pump inh,H9c2 protect,Calb FLC,KCC2 secondary,KCC2 bumet counter,KCC2 secondary2,HEK293 Tl flux,KCC2 retest ouab,HEK counter2
C/C(N)=C(/C#N)C(=O)CSc1cc(C)c2cc(C)cc(C)c2n1,24.5,4.12*,0.0,-16.4,-21.3,0.0177,0.00565,0.0307,?,0.0175,0.0111
CCOC(=O)c1ccc(-n2c(CCC(=O)O)ccc2-c2ccc(F)cc2)cc1,34.0,nt,0.0,-3.3,-1.3,nt,nt,nt,nt,nt,nt
O=C1c2ccccc2NC(c2ccc(Cl)cc2Cl)N1O (centres undefined),1.6,3.84*,0.0,60.6*,-2.2,0.0102,0.0209*,0.0315,0.00946*,0.0214,0.00971
COc1ccc(NC(=O)c2cc(-c3ccc(C)cc3)on2)cc1OC,22.9,nt,0.1,-3.3,-3.7,nt,nt,nt,nt,nt,nt
COc1cccc(CNC(=O)Cn2cccc2)c1,23.5,9.55*,0.2,1.6,-14.8,0.00898,0.00513,0.0383,0.00459,0.0211,0.0109
CCCCC(CCC(=O)O)(C(=O)OCC)c1csc(Nc2ccc(C)cc2)n1 (centres undefined),24.1,-4.07*,0.0,6.9,-0.5,0.00525,0.004,0.0249*,0.0056*,0.0125*,?
Cc1onc(-c2c(Cl)cccc2Cl)c1C(=O)NC(=S)N1CCOCC1,21.0,8.58*,0.0,2.3,3.4,0.011*,0.0186*,0.029,0.0119*,?,0.00989
CCCC(=O)Nc1cccc(-c2nc3cc(C)c(C)cc3o2)c1,14.5,nt,0.0,-26.5,9.8,0.00559,0.00466,0.0308,0.00737,0.0193,0.0111
CCOc1cccc2sc(NC(=O)c3ccc(Br)s3)nc12,-5.3,31.5*,-0.1,-21.2,0.4,?,0.0565*,0.0489*,0.0338*,0.0377*,0.0315*
Cc1ccc(C2CC(C(F)(F)F)n3nc(C(=O)NCC4CCCO4)cc3N2)cc1 (centres undefined),18.2,-4.17*,nt,nt,4.8,0.0072,0.00499,0.0297,0.00788,0.0193,0.0106
CCc1cc2cccc(C)c2nc1SCC(=O)N1CCN(C(=O)c2ccco2)CC1,1.8,-3.19*,0.2,58.8*,-5.3,0.0157,0.00426,0.0211*,0.00466*,0.0126*,0.00722*
CC(NC(=O)COC(=O)CC(c1ccccc1)c1ccccc1)c1ccccc1 (centres undefined),-4.4,-4.73*,0.5,5.0,16.2,0.008,0.00374,0.0268,0.00532*,0.0176,?
Cc1ccc2c(c1)nnn2C1CCN(S(=O)(=O)c2cccc(S(=O)(=O)N(C)C)c2)CC1,-42.5,nt,-0.1,-8.4,0.2,0.00688,0.00567,?,0.00639,?,0.00952
Cc1cccc(N/C(=N\S(=O)(=O)c2ccccc2)C(F)(F)F)c1,-8.0,nt,-0.2,-6.9,-1.2,0.00528,?,0.0287,0.0102*,0.0202,0.0111
O=C(Oc1ccc2c(-c3ccccc3)cc(=O)oc2c1)c1cccs1,-4.4,0.561,0.2,39.7,6.3,nt,nt,nt,nt,nt,nt
Cc1c(Nc2nc(-c3ccc(Cl)cc3)cs2)c(=O)n(-c2ccccc2)n1C,-16.4,-4.52*,-2.7,-10.1,11.9,0.00651,0.00516,0.0241*,0.00576*,0.0135*,?
O=C(CSc1ncccn1)N/N=C/c1cccs1,-0.4,4.48*,-0.2,8.8,-22.6,0.00773,0.00619,0.0286,0.00702,0.0201,0.00915
O=C(CSc1ccc(-c2cccs2)nn1)NCc1ccccc1Cl,-3.4,-2.1,-0.2,nt,4.8,nt,nt,nt,nt,nt,nt
Oc1c(I)cc(Cl)c2cccnc12,1.1,76.9*,0.1,19.7,nt,0.00789,0.104*,0.067*,0.105*,0.11*,0.0408*
Cc1nc(CC(=O)Nc2nc(-c3ccccc3)cs2)cs1,5.8,-3.43*,0.0,-5.8,-10.9,0.00858,0.00562,?,0.00857,0.0174*,0.0116
CC(=O)N1CCN(c2ccc(NC(=O)c3ccc(Cl)cc3)cc2)CC1,39.5,nt,0.5,8.2,6.0,nt,nt,nt,nt,nt,nt
CCOC(=O)c1c(C)c(C(=O)Nc2ccccc2)c(C)n1CC,3.3,-1.97,-0.3,-0.3,-14.4,nt,nt,nt,nt,nt,nt
CCC(C)(C)n1nnnc1C(c1ccc2ncccc2c1)N1CCN(c2nc3ccccc3s2)CC1 (centres undefined),13.6,nt,0.3,-0.1,21.1,0.00845,0.00617,0.0312,0.00702,0.0157*,0.0109
COC(=O)C1=NN(C(=O)c2ccc(Br)cc2)C(O)(C(C)(C)C)C1 (centres undefined),20.0,65.8*,nt,27.0,nt,0.0486*,0.136*,0.0464*,?,0.0995*,0.0215*
Cn1nnnc1SCC1=C(C(=O)O)N2C(=O)C(NC(=O)C3CC3c3ccccc3)C2SC1 (centres undefined),36.6,-5.42*,-0.1,6.4,-5.4,0.00782,0.00504,0.0292,?,0.0186,0.0106
SMILES,PHOSPHO1 inh,KCC2 mod,Efflux pump inh,H9c2 protect,Calb FLC,KCC2 secondary,KCC2 bumet counter,KCC2 secondary2,HEK293 Tl flux,KCC2 retest ouab,HEK counter2
CN1c2ccccc2C(C)(C)C12C=Nc1c(ccc3ccccc13)O2 (centres undefined),28.5,-0.194,0.1,-11.6,37.9,nt,nt,nt,nt,nt,nt
COc1ccc(-c2cc(C(F)(F)F)c3c(=O)n(-c4ccccc4)[nH]c3n2)cc1,8.0,-5.21*,-0.2,-7.0,21.1,0.00721,0.00747,0.0302,0.00694,0.0179*,0.0106
Cc1ccccc1C(=O)N1CCC(C(=O)Nc2ccccc2N2CCCC2)CC1,nt,nt,0.2,-4.4,4.6,nt,nt,nt,nt,nt,nt
CC1=NN(C(N)=S)C(=O)C1N=Nc1ccccc1O (centres undefined),nt,nt,0.4,2.6,-4.3,nt,nt,nt,nt,nt,nt
COc1cccc(CNc2nc3cc(-c4cnn(Cc5ccccc5)c4)sc3c(=O)n2C)c1,nt,nt,nt,-8.8,nt,nt,nt,nt,nt,nt,nt
Oc1ccc(N=Nc2ccc3c(c2)OCCO3)c2cccnc12,4.5,24*,-0.2,11.8,100.4*,0.0106,0.0374*,0.0327,0.0608*,0.0391*,0.0145*
O=C(Nc1ccccc1Cl)N1CCN(c2ccc3nnc(-c4ccc(F)cc4)n3n2)CC1,-11.6,-3.92*,0.0,43.0,39.3,0.00921,0.00715,0.0301,0.00926*,0.0189,0.0103
Cc1nc(C(=O)NNC(=O)c2ccccc2)c(C(F)(F)F)o1,20.3,4.19*,-0.1,-1.0,-0.5,0.00575,0.00654*,?,0.00869*,0.0193,0.00996
O=C(COc1ccc(Br)cc1CO)N1CCCc2ccccc21,38.8,nt,0.2,-5.6,6.7,nt,nt,nt,nt,nt,nt
Cc1nc(NC(=S)Nc2ccccc2)sc1C,-43.4,15.8*,0.0,-10.4,-6.1,0.00792,0.0634*,0.0495*,0.0324*,0.0503*,0.0348*
